High-throughput results deposited in PubChem by National Center for Advancing Translational Sciences (NCATS).
Only some compounds are listed: those with a hit (about 12% of all), similar ones and a draw of the others.
G9a inh: blocks human histone lysine methyltransferase G9a; Potency, µM (doses to about 102 µM), for inactives: at the highest dose activity, negative = inhibition, hits mostly inhibitors; G9a H3K9 monomethylation, AlphaScreen, 2 h; actives 8.8% (n = 350,000); further: on the % scale 0 is the no-effect control and ±100 the full control effect; nearly all actives have a fitted effect of over 75% in size
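Methyltransferase reactions run at room temperature for 2 h (20 nM enzyme, 500 nM biotin-H3K9 peptide, 20 uM SAM) after a 15 min compound preincubation; product detected by AlphaScreen beads and anti-H3K9me1 antibody.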
HP1b chromo inh: HP1-beta chromodomain-methylated histone interaction inhibition. Potency, µM (doses to about 114 µM), for the others: top-dose activity change, negative = inhibition, hits mostly inhibitors. AlphaScreen HP1-beta / biotin-H3K9me3 peptide binding. actives 0.56% (n = 390,000). P83916; further: nearly all actives have a fitted effect of over 70% in size
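Compound inhibition of the preformed complex between 50 nM HP1-beta and 50 nM biotinylated H3K9me3 peptide was read by AlphaScreen. Buffer was PBS pH 7.4 with 0.01% Tween-20. Incubations ran 30 min at room temperature, with 10 ug/mL donor/acceptor beads.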
Sfp PPTase inh: inhibitors of Bacillus subtilis Sfp phosphopantetheinyl transferase; Biochemical Sfp PPTase activity, qHTS; Potency, µM, without a hit: largest response in the series, negative = inhibition, hits mostly inhibitors; actives 3.5% (n = 310,000);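 further: the enzyme is Sfp with the accession as filed and its product quenches rhodamine fluorescence; 0% = enzyme reaction without inhibitor and -100% = no enzyme wells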
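With Hepes-Na pH 7.6 buffer containing 10 mM MgCl2, Sfp (15 nM) modified BHQ-2-YbbR (12.5 uM) using rhodamine-CoA (5 uM). Two reads 30 minutes apart at 525/598 nm yielded each well's rate.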
BAZ2B block: inhibitors of human BAZ2B bromodomain | Q9UIF8 | AlphaScreen BAZ2B-H3K14Ac peptide displacement | Potency, µM (top dose mostly 114 µM), without a hit: at the highest dose activity change, negative = inhibition, usual class: inhibitors | actives 4.4% (n = 360,000) | AID 504333; further: on the % scale 0 is the no-effect control and ±100 the full control effect; nearly all actives have a fitted effect of over 60% in size
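AlphaScreen luminescence quantifies BAZ2B engagement of H3K14Ac peptide; the protein and biotinylated peptide are both at 50 nM final, buffer PBS pH 7.4 with 0.01% Tween-20, all steps at room temperature.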
JMJD2A Tudor: blocks the human JMJD2A Tudor domain; O75164; AlphaScreen JMJD2A-Tudor / H3K4me3 peptide binding; Potency, µM (series often up to 114 µM), for the others: at the top dose activity change, negative = inhibition, usual class: inhibitors; actives 4.4% (n = 390,000); AID 504339; further: on the % scale 0 is the no-effect control and ±100 the full control effect; nearly all actives have a fitted effect of over 50% in size
* = called active by the depositor; ? = inconclusive; . = not tested or not shown; ! = not active in a repeat; [ ] = remark or other dose. The call rests on the fitted dose curve; in most records, active means well fitted curve in the direction sought with a large enough effect; inconclusive means small, poorly fitted or top-dose-only effect, or another doubt; inactive means no such curve, though single readings can be large; an effect the other way counts as inactive or inconclusive. Potency means the concentration at half of the fitted maximal effect.

SMILES	G9a inh	HP1b chromo inh	Sfp PPTase inh	BAZ2B block	JMJD2A Tudor
Cc1ccc(CNC(=O)CCCOc2cc(=O)n(C)c3ccccc23)o1	?	-2%	22µM*	-7%	-28%
NS(=O)(=O)c1ccc(-c2ccc(/C=N/Nc3ccc(C(=O)O)cc3)o2)cc1	.	14%	50µM*	-7%	-14%[11.4 µM]
Cc1cc(Br)ccc1OCCn1ccnc1	32µM*	22µM*	9%	50µM*	4.5µM*
COc1ccc(CNc2ncc(-c3cccc([N+](=O)[O-])c3)n2C)c(OC)c1OC	32µM*	?	-13%	50µM*	25µM*
N=C(N)SCc1cn(-c2ccccc2)nc1-c1ccc(Br)cc1	50µM*	-10%	50µM*	-31%	-27%
CCN(CC)CCOCCOC(=O)C(CC)(CC)c1ccccc1	.	-8%	5%	7%	?
Nn1c(-c2cccc(Br)c2)n[nH]c1=S	2.2µM*	-10%	?	?	35µM*
CC(=O)CSc1nc2cc3c(cc2cc1C#N)OCCO3	1µM*	21%	27%	-22%	-9%
NC(=O)c1ccsc1NC(=O)c1ccc(S(=O)(=O)N2CCCc3ccccc32)cc1	50µM*	13%	6%	?	-34%
CCOC(=O)c1c(C)nsc1NC(=O)c1ccco1	24%	38%	7%	0%	0%
CC(NC(=O)Cn1cccc1)c1ccccc1 (stereo not drawn)	?	8%	2%	-10%	-13%
CCOC(=O)c1c(NC(=O)COC(=O)Cc2n[nH]c(=O)c3ccccc23)sc(C(=O)N(C)C)c1C	8%[0.501 µM]	23%	.	5%	-9%
COCCN1C(=O)/C(=C/c2ccc(N3CCCC3)cc2C)SC1=S	-9%[0.501 µM]	-16%	9%	8.9µM*	?
COc1ccc(-n2nc([N+](=O)[O-])c(=NCc3cccnc3)n2O)cc1	18%[59 µM]	21%	5%	-9%	-15%
Cc1ccc(N=Nc2c(O)[nH]c3ccc(F)cc23)cc1	20µM*	10%	?	-30%	-2%
O=C1C=CC(=O)N1c1ccc(Sc2ccc([N+](=O)[O-])cc2)cc1	8.9µM*	.	8.9µM*	?	.
O=C(NC1(C(F)(F)F)N=C2SCCN2C1=O)C1CCCCC1 (stereo not drawn)	9%[59 µM]	68%	63µM*	1%	-2%
Cc1ccc(C(=O)O)cc1NC(=S)NC(=O)c1ccc(COc2ccccc2)cc1	.	7%	50µM*	50µM*	?
CCC1CCCCN1CCCNC(=O)c1csc2c1CCCCC2 (stereo not drawn)	24%	45%	12%	-18%	12%
O=C(NCC#CCOCc1ccccc1)c1ccccc1	50µM*	41%	-3%	4%	-6%
CCOc1ccc(CN2CCNC(=O)C2CC(=O)NCc2csc(C)n2)cc1 (stereo not drawn)	.	18%	-9%	-6%	-18%
CCCCNC(C(=O)Nc1cccc(S(=O)(=O)N2CCOCC2)c1)c1ccccc1 (stereo not drawn)	11%	4%	7%	-17%	-7%
Cc1cc(NC(=S)N(CCN2CCCCC2)Cc2ccco2)ccc1Cl	40µM*	4%	-70%	?	-22%
Oc1ccccc1C(=S)N1CCCC1	14%[0.501 µM]	-16%	50µM*	5%	-2%
COc1ccc(S(=O)(=O)Nc2cccc(-c3ccc(N4CCCCCC4)nn3)c2)c(OC)c1	45µM*	14%	?	-14%	-28%
SMILES	G9a inh	HP1b chromo inh	Sfp PPTase inh	BAZ2B block	JMJD2A Tudor
CN(C)C(=C(C#N)C#N)N1CCN(c2ccc(Cl)c(Cl)c2)CC1	18%	22%	-3%	0%	-17%
Cc1sc2ncnc(N/N=C/c3cccc(O)c3)c2c1C	9%	-13%	-13%	?	?
O=C(Nc1cccc(S(=O)(=O)Nc2ccc(Cl)cc2)c1)c1ccc(Cl)nc1	79µM*	45%	11%	-3%	-25%
O=C(CNC(=O)c1cccs1)NC1=NCCS1	14%[59 µM]	7%	-2%	-12%	?
Cn1c(N)c(C(=O)Nc2ccc(-c3ccccc3)cc2)sc1=S	8.9µM*	?	3.2µM*	50µM*	50µM*
COc1ccc(Br)cc1/C=C(\C(=O)O)c1ccc(S(=O)(=O)N2CCCC2)s1	.	-10%	.	.	89µM*
CCOC(=O)c1ccc(N2N=C(C)/C(=C/C=C/c3ccco3)C2=O)cc1	?	?	-2%	6.3µM*	?
Cc1nc(Nc2ccc(F)cc2)nc(Nc2ccc(F)cc2)c1[N+](=O)[O-]	.	6%	-14%	-18%	-16%
CCCCn1c(N)c(N(CCOC)C(=O)c2ccc(N(C)S(=O)(=O)c3ccc(C)cc3)cc2)c(=O)[nH]c1=O	?	-5%	.	4%	-14%
COCCNC(=O)/C(C#N)=C/c1ccc(N2CCOCC2)o1	?	7%	-11%	-8%	-5%
O=C(COC(=O)COc1ccccc1[N+](=O)[O-])NCc1ccc2c(c1)OCO2	.	10%	.	.	-32%
O=C(NCc1ccc2[nH]c3c(c2c1)CCCC3)c1ccc(S(=O)(=O)N2CCCC2)cc1	45µM*	7%	7%	-37%	-27%
COc1cc2c(cc1OC)CN(CC(=O)Nc1ccc(Cl)c(S(=O)(=O)N(C)C)c1)CC2	45µM*	.	9%	-26%	.
COc1ccc(Cl)cc1NC(=O)CN(C)CC(=O)NCc1cccs1	12%[12.7 µM]	46%	.	0%	2%
Cc1ccc(C2(CCNS(=O)(=O)c3ccc(C)cc3)CCOC(C(C)C)C2)cc1 (stereo not drawn)	-2%[59 µM]	39%	7%	-15%	0%
CN[C@@H]1[C@H](O[C@@H]2O[C@H](CO)[C@@H](N)[C@H](O)[C@@H]2O)O[C@H]2C[C@@H](N)[C@@H](O[C@H]3[C@@H](O)[C@H](O)[C@H](N)C[C@@H]3N)O[C@H]2[C@H]1O	43%[21.5 µM]	.	11%	.	.
COc1ccc(NC(=O)CC2Oc3ccccc3NC2=O)c(OC)c1 (stereo not drawn)	10%	56%	10%	-4%	-2%
CCCCOC(=O)c1ccc(NC(=S)NC(=O)c2c(Br)c(C)nn2C)cc1	-4%[59 µM]	-13%	4.5µM*	20%	-24%
COc1cc2[nH]c3c(=O)n(CCN(C(C)C)C(C)C)cnc3c2cc1OC	79µM*	41%	-19%	1%	-10%
CCN(CC)c1ccc(N=Cc2c(C)[nH]c3ccccc23)cc1	14µM*	32µM*	50µM*	13µM*	35µM*
Cc1ccc(C(=O)NC(=S)Nc2ccc(N3CCOCC3)cc2)cc1C	?	?	1%	20µM*	50µM*
CC(C)CCn1c(COc2ccccc2)n[nH]c1=S	1.8µM*	34%	-9%	-19%	-12%
